{"source": "PubChem BioAssay AID1928", "about": "(Vanderbilt High Throughput Screening Facility, 2009)", "note": "Active and inactive are the calls of the source. No rule for the calls is given here.", "data": [{"target": "Muscarinic acetylcholine receptor M5 (Homo sapiens) (UniProt P08912)", "sequence (P08912 whole entry, looked up)": "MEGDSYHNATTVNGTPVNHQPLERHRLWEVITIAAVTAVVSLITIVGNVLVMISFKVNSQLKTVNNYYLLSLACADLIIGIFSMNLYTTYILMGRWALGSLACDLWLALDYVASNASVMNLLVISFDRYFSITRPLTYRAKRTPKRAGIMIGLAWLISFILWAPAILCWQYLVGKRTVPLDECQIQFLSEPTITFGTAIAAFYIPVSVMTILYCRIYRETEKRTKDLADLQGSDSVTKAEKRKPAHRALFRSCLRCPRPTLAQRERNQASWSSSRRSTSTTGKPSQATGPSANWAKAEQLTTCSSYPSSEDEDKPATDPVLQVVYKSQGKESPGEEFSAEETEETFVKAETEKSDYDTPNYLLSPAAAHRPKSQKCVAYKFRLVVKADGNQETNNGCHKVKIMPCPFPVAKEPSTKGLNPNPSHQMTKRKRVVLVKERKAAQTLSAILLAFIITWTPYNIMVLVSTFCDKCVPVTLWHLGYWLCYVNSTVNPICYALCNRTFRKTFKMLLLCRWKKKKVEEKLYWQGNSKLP", "assay": "ACh potency shift at human M5 – cell-based, analogs, calcium, selectivity assay for M4 PAM project, SAR follow-up (AID 1928)", "settings": "hM5-expressing cells, ACh CRC fold-shift; series mostly up to 1 µM; ACh response, % max: at the top concentration", "values": [{"smiles": "COc1ccc(CNC(=O)c2sc3nc(OCc4ccncc4)cc(C)c3c2N)cc1", "ACh response, % max": "96.3 (inactive)"}, {"smiles": "Cc1cc(OCc2ccncc2)nc2sc(C(=O)NCc3cccc(F)c3F)c(N)c12", "ACh response, % max": "92.3 (inactive)"}, {"smiles": "Cc1cc(OCc2ccncc2)nc2sc(C(=O)NCc3cc(F)ccc3F)c(N)c12", "ACh response, % max": "92.8 (inactive)"}, {"smiles": "Cc1cc(OCCN2CCOCC2)nc2sc(C(=O)NC(C)(C)C)c(N)c12", "ACh response, % max": "93.7 (inactive)"}]}]}
